Experimental data as given in PubChem BioAssay (EPA / NIEHS).
Inconclusive results are not listed. Activity calls are given as the source filed them. Rule for the calls: active = hit-call score of the fitted dose curve at least 0.9, where 1 is the maximum; inconclusive = response in the unintended direction; inactive = score below 0.9.

Assay: Tanguay_ZF_120hpf_MORT_legacy: (Legacy) Oregon State University Tanguay Lab 120 Hour Post-fertilization zebrafish Assay for Mortality (AID 2283633)
Method in brief: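 Dechorionated Tropical 5D wild-type zebrafish embryos, one per well from 6 hpf, static exposure in 0.64% DMSO at 28C until 120 hpf. Mortality scored as binary by brightfield microscopy at 24 and 120 hpf.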

| Structure (SMILES) | outcome |
| --- | --- |
| O=S(=O)(O)C(F)(F)C(F)(F)C(F)(F)C(F)(F)C(F)(F)C(F)(F)F | inactive |
| C=CC(N)=O | inactive |
| Cc1cccc(C)c1N | inactive |
| N#Cc1ccc(N(CC(N)=O)CC(F)(F)F)cc1C(F)(F)F | inactive |
| CC#Cc1cc(C)nc(Nc2ccccc2)n1 | inactive |
| CCCCCCOC(=O)c1ccccc1C(=O)OCCCCCC | inactive |
| ClC1=C(Cl)[C@]2(Cl)[C@@H]3[C@@H]4C[C@@H]([C@H]5O[C@@H]45)[C@@H]3[C@@]1(Cl)C2(Cl)Cl | inactive |
| CCCCCCCCCc1ccc(O)cc1 | inactive |

Assay: Tanguay_ZF_120hpf_YSE_legacy: (Legacy) Oregon State University Tanguay Lab 120 Hour Post-fertilization zebrafish Assay for Yolk Sac Edema (AID 2283634);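 for AC50: actives raise the incidence of yolk sac edema above the DMSO baseline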
Method in brief: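 Dechorionated Tropical 5D wild-type zebrafish embryos were exposed statically, one per well, from 6 to 120 hpf at 28C in 0.64% DMSO. Yolk sac edema was scored present/absent by brightfield at 120 hpf, and dead embryos were excluded.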

| Structure (SMILES) | outcome | AC50 |
| --- | --- | --- |
| Cc1ccccc1[N+](=O)[O-] | inactive |  |
| Cc1cc2c3c(c1)C(c1ccccc1)=N[C@@H](NC(=O)c1ccncc1)C(=O)N3CC2 | inactive |  |
| CCOP(=S)(OCC)SCSC(C)(C)C | inactive |  |
| Cc1ccccc1O | inactive |  |
| CCSC(=O)N(CC)C1CCCCC1 | inactive |  |
| CC1=C2C[C@H]3[C@@H](CC=C4C[C@@H](O)CC[C@@]43C)[C@@H]2CC[C@]12O[C@@H]1C[C@H](C)CN[C@H]1[C@H]2C |  | 17.2 µM (active) |
| CCCN(CCC)N=O | inactive |  |
| CCC(=O)O[C@H]1CC[C@H]2[C@@H]3CCC4=CC(=O)CC[C@]4(C)[C@H]3CC[C@]12C | inactive |  |
| O=C(O)C(F)(F)C(F)(F)C(F)(F)C(F)(F)C(F)(F)F | inactive |  |
| CCNc1nc(NC(C)C)nc(SC)n1 | inactive |  |
| Cc1ccccc1CO[C@@H]1C[C@@]2(C(C)C)CC[C@]1(C)O2 | inactive |  |
| CCC(C)(CC)c1cc(NC(=O)c2c(OC)cccc2OC)on1 | inactive |  |
| COc1ccc(O)c(C(C)(C)C)c1 | inactive |  |
| c1ccc(-c2ccccc2)cc1 | inactive |  |
| CN(C)c1nc(=O)n(C2CCCCC2)c(=O)n1C | inactive |  |
| O=C(NC(=O)c1cc(F)c(F)cc1Cl)Nc1cc(F)ccc1N1CCC(C(=O)O)CC1 | inactive |  |
| Nn1cnnc1 | inactive |  |
| O=C(O)C(F)(F)C(F)(F)C(F)(F)C(F)(F)C(F)(F)C(F)(F)C(F)(F)C(F)(F)C(F)(F)F | inactive |  |
| CCCCCCCCOC(=O)c1ccccc1C(=O)OCCCCCCCC | inactive |  |
| Clc1ccc(C(Cl)(Cl)Cl)cc1 | inactive |  |
| O=S(=O)(O)C(F)(F)C(F)(F)C(F)(F)C(F)(F)C(F)(F)C(F)(F)F | inactive |  |
| C=CC(N)=O | inactive |  |
| Cc1cccc(C)c1N | inactive |  |
| N#Cc1ccc(N(CC(N)=O)CC(F)(F)F)cc1C(F)(F)F | inactive |  |
| CC#Cc1cc(C)nc(Nc2ccccc2)n1 | inactive |  |
| CCCCCCOC(=O)c1ccccc1C(=O)OCCCCCC | inactive |  |
| ClC1=C(Cl)[C@]2(Cl)[C@@H]3[C@@H]4C[C@@H]([C@H]5O[C@@H]45)[C@@H]3[C@@]1(Cl)C2(Cl)Cl | inactive |  |
| CCOCCOC(C)=O | inactive |  |
| CCCCCCCCCc1ccc(O)cc1 | inactive |  |
